B1: ENSMUSG00000058297.304|Spock2|17:22 (ssRNA)
RNA: GGGAGUUCUACAGUCCGACGAUCGCUUCGAUAUCCGCAUGCUAAGUGAGGGCAGCCCCCACACACGUGGAAGAGGCUGGGCAGCUAGCUACUGGGGACCUUGUGCUGAGGCUUCCAGGACAAAGCCCCAGUCUGGCUCUCCCCCAGCCUCUCAGGGGCACUGGCUGGUCACAUCCACUGAGUAUUGAUCGGUUGGACUUUAGGGAAGAGCCUCCUCCUUCCCAUUCCUUUCUGCCACCCUGGAAUGGCCACCUUAAUCGUCAUCUCCUCGGGGGGAAUACGGAAAUGUCACCAAGCUCCAUAACUCUUGCGGUCGCACUAGUGUGGAAUUCUCGGGUGUCAAGG
B2: ENSMUSG00000090935.612|Synj2bp (ssRNA)
RNA: GGGAGUUCUACAGUCCGACGAUCGCUUCGAUAUCCGCAUGCUAUUUUCUGUGUGGGUGAUUUCAUUUAAUUAAUUGGACAGUCUAGCCACAGGCAACAAAUAGAAAUAGUAUUUGUAAUUAUAGUCUAUGCCAGGGACUGUCUUAAACUGAUUAGUAACACUAUGACUUACCCUGAGAUCUAAGUAUUGCUAUAAAGAGACUGAAGAGGAGAGAAUAAAGUAUUUUCCUAGGACUACAUAGUUGGUAAAAGAGAAUCAUGAUUUAAACUCUGGACUAUGGAUGGCAGUAUCAGUAAUAUUCCCCUCUUGCGGUCGCACUAGUGUGGAAUUCUCGGGUGUCAAGG
B3: ENSMUSG00000061578.450|Ksr2 (ssRNA)
RNA: GGGAGUUCUACAGUCCGACGAUCGCUUCGAUAUCCGCAUGCUACUUCUAACCUUGUACUGGGACAUCAUCUAUGUCCCCAUCCCCAGAGCUGAAUUAGAGACACCAAGUAGCCUCUUGGGUUGUUUUGUGGGGUGUUCCCCUUGCUGGUCAAAGGAGUGGAAAGCCACCUUGCUGUAAAUGCUCUUGUUUUCUGUAGCAAUCUUGAACUCUUUUUUUUUUUUGUUCGUUUGUUUGUUUGUUUGUUUGUUUGUUUUUUCAAGACAGGGUUUUUCUGUAUAGCCCUGGCUGUCCUGGAACUCAUUCUCUUGCGGUCGCACUAGUGUGGAAUUCUCGGGUGUCAAGG
B4: ENSMUSG00000043670.112|Diras1 (ssRNA)
RNA: GGGAGUUCUACAGUCCGACGAUCGCUUCGAUAUCCGCAUGCUACCGUGACCUCUGACCUGUGGCCUUCCCUGGGUCCAGAACACCCCUGUCCUCUCCUGUCUGCACACCAGGGUGGAUGGGCCCGAGGGCUGGGCCUCAGGCACCAGGCAAUAAACACAGGGCCUGCAGCAAUGCCCUGGCCACCCCGAGUACCACCUCUGGAAUAGCAGACGCCCACAGCACAAGCCCAGGACUGUCCCUUCAGGGGAGGCACACUGGAACCCUGAACUUGGAGUGUGGAGUGGCUGCCUGGACACUGCCCACUCUUGCGGUCGCACUAGUGUGGAAUUCUCGGGUGUCAAGG
B5: ENSMUSG00000090935.544|Synj2bp (ssRNA)
RNA: GGGAGUUCUACAGUCCGACGAUCGCUUCGAUAUCCGCAUGCUAUUGUUGAUCUAAAUAAAAAAUAUCAUUGGUAGAAGUUUUACUUUGGUUGAUAAGGAUUCUGAUAACAUUUGGGUCUCCUUAGGAAAGAAACACUUAACUAAAACAUUUAAGUUUUAGGCAAAUACUGUAAUAUUUCACUCUUAGUUAUAUGAAAACUAAAUGAGAUGUUGAGAAUCUAUAUAGAUUAUUCAAAUUUUAUGUUUCUUAUAGACUGACUCAAAUAUUCCUACCACCUUAAAAUUAUAUAUGAUGCACCUACCCUCUUGCGGUCGCACUAGUGUGGAAUUCUCGGGUGUCAAGG
B6: ENSMUSG00000029028.198|Lrrc47 (ssRNA)
RNA: GGGAGUUCUACAGUCCGACGAUCGCUUCGAUAUCCGCAUGCUAUGUGUACGCAUCUGUACCAGCACACAGCUGCCAUCCCUCGAGCCACAGUGCCUGGUCCUAAGGACCCAGCAGCUGCACAGAGGACUUGGUGGCCCCGUGCCUUGCCAUCUGGCUGAGAAGAGAACCAGACCCUCAGCCUUCCCCCUCGACACCUUCUCGUUGGUGACCUCUGACCUUAAAGGACCAUUUCUACCUUCUGUAAAAGAACACCUGUUUGGGGUUGCGUGCGGCUUUCAUCCUAAGGCCGUGCGAGAGCCGUUCUCUUGCGGUCGCACUAGUGUGGAAUUCUCGGGUGUCAAGG
B7: ENSMUSG00000029636.117|Wasf3 (ssRNA)
RNA: GGGAGUUCUACAGUCCGACGAUCGCUUCGAUAUCCGCAUGCUAGGAGCCCUGUGGGUACUCAUGUGGAAAGUGCCCACUGACUUUGGCAGAUGGAGUUCACUUUCAUGGCUAGCCCUGAUAGCGUUGGGCACCAGUUAGCCAGGCCAUGUUCAAGCUGCCUAGAGUCUGCAGAGCUUGCAUGGCAGAGCGGCCGCAUCUGGUUCCCUCCUACUCCACCCAGUGGAAAAGAGACCUCCACGUUUUAUUUUCUGGGAUCCCUGCUCCUCUGUUCACCAGGGAGUGAGCACAGGUCAGCACCUCACCUCUUGCGGUCGCACUAGUGUGGAAUUCUCGGGUGUCAAGG
B8: ENSMUSG00000042529.497|Kcnj12 (ssRNA)
RNA: GGGAGUUCUACAGUCCGACGAUCGCUUCGAUAUCCGCAUGCUAGGGCCCCUGCAGCUGGACCAUGUACAGGGCUCCCUGGGGCUUGUCCUCAGGGGCAGAGAAGGACAUGGUGGCAGCAGCACUGAGAACAGGAGCAUGGCCUCUCUCAGACCCCAGGGCAGUCAUUCAGUCUUUUCCAUGGACACUCCCCACCGCUCCACAUACUGCCUCCGCCUCAUUCUUGGGCUCUUCCUGCCUUGCUGUCUUUCCUUCCACACAGAAGCACCAAGCAUCAUCCAUUCCCAUAGGCAAGCCCAGGGCACCUCUUGCGGUCGCACUAGUGUGGAAUUCUCGGGUGUCAAGG
B9: ENSMUSG00000058297.521|Spock2 (ssRNA)
RNA: GGGAGUUCUACAGUCCGACGAUCGCUUCGAUAUCCGCAUGCUAGACCACGUGUGAUGGGUGGGCACAGGUCUGCCUUGCUCCAGCCCCCUCCCUUGGUUUCUGUUGGUACCCAUUUGGCUUUUAUCUGCUUUCUGCUUCACCACUAAGUGCGUAGGUGGGGUCUUUUGAUAUCGGCUCCCCAAAGCCCAAGCCCACAGCCCUAGGAGAGAACCAGGGGCCCAUCUUUGACACCUGGGCCAUCACGAGCCCUCCCGCCUGCAGUUGUCCUAGGGAAAGACCUGGGGGUGCAAAAGGAGAUUCAACUCUUGCGGUCGCACUAGUGUGGAAUUCUCGGGUGUCAAGG

Whole data set: some 9,900 sequences, median “r (bound/input frequency ratio)” near 0.7, cut for the highest 2% near 6.5. This is one part of a sample in which the highest values are shown more often than they occur.

Sequence of TDP-43 (Q13148 whole entry): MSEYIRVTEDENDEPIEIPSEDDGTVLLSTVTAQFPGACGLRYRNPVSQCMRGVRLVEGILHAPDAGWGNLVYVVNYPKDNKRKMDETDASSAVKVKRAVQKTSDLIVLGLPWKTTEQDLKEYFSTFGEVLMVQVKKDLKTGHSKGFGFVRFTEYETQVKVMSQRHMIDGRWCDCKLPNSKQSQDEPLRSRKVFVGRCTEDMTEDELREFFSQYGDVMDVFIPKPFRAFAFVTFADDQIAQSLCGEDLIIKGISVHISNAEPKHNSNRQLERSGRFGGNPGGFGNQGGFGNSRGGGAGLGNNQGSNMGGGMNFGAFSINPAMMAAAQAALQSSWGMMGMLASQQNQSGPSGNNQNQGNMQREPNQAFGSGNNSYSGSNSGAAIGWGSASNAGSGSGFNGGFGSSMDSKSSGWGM

The assay deals with TDP-43 (Homo sapiens, UniProt Q13148 1-414). The assay is described as follows: RNA Bind-n-Seq with designed 260-mer pool; 25 mM Tris-HCl, 150 mM KCl, 3 mM MgCl2, BSA (printed 500 mg/mL), 20 units/mL SUPERase IN; pH not stated; 500 nM RNA pool, 1 h, 4 C; TDP-43 5, 50, 500 nM; high values mean tight binding. Particulars: protein: recombinant; tags: SBP (GST cleaved off with PreScission; pGEX-GST-SBP). A digest of the protocol:
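Duplicate measurements used two independent batches of recombinant SBP-tagged TDP-43, which was captured on streptavidin beads at 5, 50 or 500 nM. The beads were incubated with 500 nM of an in vitro-transcribed 260-nt 3′ UTR oligo pool for 1 h at 4 °C in 25 mM Tris-HCl, 150 mM KCl, 3 mM MgCl2, BSA and SUPERase IN. After washing, biotin elution, reverse transcription, PCR amplification and sequencing, binding was expressed as R: each oligo's normalized read abundance in the bound sample over its abundance in input.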
B1: the binding signal is 0.535 R (bound/input frequency ratio).
Under B2 stands 0.0897 R (bound/input frequency ratio); under B3, 2.73 R (bound/input frequency ratio); under B4, 0.898 R (bound/input frequency ratio).
Under B5 stands 0.0172 R (bound/input frequency ratio); under B6, 0.346 R (bound/input frequency ratio).
Next, B7: 0.346 R (bound/input frequency ratio); B8: 0.929 R (bound/input frequency ratio).
As to B9, the binding signal is 0.432 R (bound/input frequency ratio).

(Values after article PMC12864922, “TDP-43 directly inhibits mRNA accumulation in neurites through modulation of mRNA stability”.)
